# PostGolgi ctrl: yeast control strain growth, post-Golgi counter-screen; efflux-deficient yeast background strain, growth absorbance A615, 16 h; inhibition, % at 10 µM; 98,000 compounds, 5% hits
# PostGolgi yeast: growth inhibition of a yeast mutant, post-Golgi transport screen | post-Golgi transport phenotypic cell assay | inhibition, % at 10 µM | 98,000 compounds, 0.9% hits | AID 739;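 further: yeast cells grown in 1536-well plates; yeast grown about 18 h at 30C before absorbance read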
# CYP2C19 inh: human CYP2C19 inhibition | P33261 | CYP2C19 Supersomes, luciferin-H EGE luminescence, 30 min | inhibition, % at 5 µM | 96,000 compounds, 21% hits;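 active means CYP2C19 inhibition above a set limit at 5 µM in the primary screen, cut at about 50% in these data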;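 further: plate controls were negative control wells for no effect and 2.5 mM tranylcypromine positive control for full effect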
# CYP2C9 act: CYP2C9 (human) activation; P11712; recombinant CYP2C9, luciferin-H conversion, luminescence; hits give high values; factor 1 = untreated enzyme, 0 = blocked; activation factor at 5 µM; 96,000 compounds, 1.4% hits; AID 1024;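 active means activation factor of 2 or more for CYP2C9 at a 5 µM dose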;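 further: 0 = sulfaphenazole-blocked wells and 1 = vehicle-only wells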
# Target sequence (P11712 whole entry, looked up): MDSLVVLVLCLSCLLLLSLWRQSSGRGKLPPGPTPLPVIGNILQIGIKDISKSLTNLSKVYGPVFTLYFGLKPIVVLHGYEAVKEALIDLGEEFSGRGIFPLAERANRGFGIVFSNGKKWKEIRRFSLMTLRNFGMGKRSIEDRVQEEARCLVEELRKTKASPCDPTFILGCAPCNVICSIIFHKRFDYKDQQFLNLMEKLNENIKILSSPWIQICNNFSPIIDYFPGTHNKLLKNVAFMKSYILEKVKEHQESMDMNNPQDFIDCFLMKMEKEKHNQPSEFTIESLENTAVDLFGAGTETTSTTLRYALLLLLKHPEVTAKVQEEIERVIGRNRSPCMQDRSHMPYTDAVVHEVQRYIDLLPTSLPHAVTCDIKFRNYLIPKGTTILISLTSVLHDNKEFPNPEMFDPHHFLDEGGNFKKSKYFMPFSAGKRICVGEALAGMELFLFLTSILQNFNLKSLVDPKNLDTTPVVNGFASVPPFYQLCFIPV
# CYP2C19 act: activators of human cytochrome P450 2C19; P33261; recombinant CYP2C19, luciferin-H EGE luminescence; hits give high values; 0 = fully inhibited enzyme, 1 = untreated enzyme; activation factor at 5 µM; 96,000 tested, under 10 active; AID 1025;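 active means activation factor of at least 2 at 5 µM in the primary screen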;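 further: 0 = wells with 2.5 mM tranylcypromine and 1 = vehicle-only wells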
# CYP2C9 inh: blocks human cytochrome P450 2C9; P11712; 96,000 compounds, 20% hits; inhibition, % at 5 µM; CYP2C9 Supersomes, luciferin-H conversion, luminescence;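 active means blocking of liver enzyme CYP2C9 beyond about 50% at 5 µM, limit read from the data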
# Active calls of the source: *; x = not tested or not shown. Hits are enriched below; roughly 32% of the tested compounds scored in any of these assays. Unless noted, no stated cut-off is given here; in the data, active means inhibition above about 30%; inactive means the rest.
SMILES,PostGolgi ctrl,PostGolgi yeast,CYP2C19 inh,CYP2C9 act,CYP2C19 act,CYP2C9 inh
Cc1cccc(N(CC(=O)NCc2ccc3c(c2)OCO3)C(=O)CCC(=O)Nc2ccccn2)c1,-1.1,1.2,60.8*,0.7,0.4,28.1
Cc1cc(C)cc(N2C(=O)CC(n3ccnc3)C2=O)c1 (stereo unspecified),31.8*,4.8,34.5,1,0.7,0.7
Cc1ccc(NC(=O)CSc2nnc(CCCCCNC(=O)OC(C)(C)C)o2)c(C)c1,0.9,-6.3,x,x,x,x
Cc1cc(S(=O)(=O)N2CCCC2C(=O)N2CCOCC2)c(C)cc1Cl (stereo unspecified),5.2,-6.3,63.1*,3*,0.4,-198.8
CC(=O)NC(NC(=S)Nc1ccc(N=Nc2ccccc2)cc1)C(Cl)(Cl)Cl (stereo unspecified),3.0,-3.6,27.0,0.7,0.7,26.6
FC(F)(F)c1cccc(CON=C2CCN(c3ncc(C(F)(F)F)cc3Cl)CC2)c1,5.0,-3.0,31.9,0.9,0.7,13.6
CCCC(=O)Nc1ccc(NC(=O)c2ccccc2OC)cn1,-0.5,-4.3,51.2*,3.2*,0.5,-219.7
COCCNS(=O)(=O)c1cc(OC)c(Cl)cc1Cl,0.0,18.4,68.3*,1.6,0.3,-55.2
CSc1nnc(-c2nnc(SC)n2-c2ccccc2)n1-c1ccccc1,1.5,-3.8,0.6,1,1,-3.5
CNC(=O)CSc1nnc(-c2ccc(S(=O)(=O)N3CCCC3)cc2)n1-c1cccc(C)c1C,8.1,0.0,18.0,0.1,0.8,87.7*
CCCCn1c(SCc2c(C)noc2C)nc2cc(S(N)(=O)=O)ccc21,0.8,-7.5,6.1,0.7,0.9,34.5
Cn1c(=O)cc(SCC(=O)Nc2ccc3c(c2)OCO3)c2ccccc21,5.9,-1.0,9.5,1.7,0.9,-67.9
Cc1cc2ccccc2c(=O)n1CC(=O)NCC(=O)N(C)C1CCCCC1,-4.5,-4.3,6.6,1.1,0.9,-6.7
CC(C)(C)c1ccc(C2C3=C(CCCC3=O)NC3=C2C(=O)c2ccccc23)cc1 (stereo unspecified),32.4*,-18.5,-3.8,0.8,1,17.7
CCC(c1nnnn1Cc1ccc(F)cc1)N(CCCO)Cc1cc2cc3c(cc2[nH]c1=O)OCO3 (stereo unspecified),6.8,13.1,55.0*,0.9,0.4,12.4
O=C1C2CCCN2C(c2ccc(F)c(F)c2)N1c1cccc(Cl)c1 (stereo unspecified),2.4,-5.2,50.5*,0.6,0.5,40.8
Cc1ccc(C)c2[nH]c(=O)c(C(c3nnnn3Cc3ccco3)N3CCc4ccccc4C3)cc12 (stereo unspecified),8.9,-2.2,95.3*,0.2,0,80.8*
COC(=O)c1ccc(NC(=O)CS(=O)(=O)Cc2ccccc2)cc1,-3.0,5.1,6.5,1.2,0.9,-19.3
O=C(c1ccc(Cl)cc1)N1CCC(O)(CSc2ccc(Cl)cc2Cl)CC1,93.5*,14.9,-0.2,0.8,1,22.5
Cc1cc(C)c(C#N)c(Sc2nnnn2-c2ccccc2)n1,9.2,0.0,56.6*,0.8,0.4,18.3
Cc1cccc(N(CC(=O)NCCSCc2ccco2)S(=O)(=O)c2ccccc2)c1,3.5,-7.9,67.8*,0.3,0.3,70.9*
COc1ccc(S(=O)(=O)N(CC(=O)N2CCN(C)CC2)c2ccc(C)cc2)cc1OC,7.4,-1.0,38.0,0.9,0.6,8.7
CCc1ccc2[nH]c(=O)c(CN(CCO)C(=O)NCc3ccccc3)cc2c1,x,x,25.2,1.1,0.7,-12.6
Cc1c(Br)cc(C(=O)N2CCN(CCO)CC2)c(C)c1C,-1.6,0.3,19.8,0.8,0.8,17.3
Cc1ccc(C(C(=O)NC2CCCC2)N2CCCC(C)C2)cc1 (stereo unspecified),0.6,1.0,49.2,0.6,0.5,40.0
SMILES,PostGolgi ctrl,PostGolgi yeast,CYP2C19 inh,CYP2C9 act,CYP2C19 act,CYP2C9 inh
COc1ccc(NC(=S)NNC(=O)C(C)n2nc(C)c([N+](=O)[O-])c2C)cc1 (stereo unspecified),8.8,-7.7,-7.1,1,1.1,-1.9
O=C(c1noc2c1CCCC2)N1CCCCC1,0.0,3.9,20.5,0.9,0.8,8.8
CCOC(=O)c1sc2nccc(N(C)C)c2c1N=CNOC,1.0,-2.1,5.9,0.5,0.9,50.3*
Cc1cc(NC(=O)CCCS(=O)(=O)c2nc(-c3cccs3)cc(C(F)(F)F)n2)no1,34.6*,13.2,15.2,0.9,0.8,5.3
COc1ccc(S(=O)(=O)NC(CC(=O)N2CCc3ccccc32)c2ccco2)cc1 (stereo unspecified),17.6,-2.6,40.6,0.5,0.6,49.9
O=C(CSc1ccc(Cl)cc1)Nc1ccccc1N1CCN(C(=O)c2ccccc2)CC1,22.7,-1.0,10.0,0.8,0.9,23.6
O=C(CNc1ccccc1)Nc1ccc(F)cc1,3.5,-2.0,55.5*,0.8,0.4,23.6
CC1CCC2(CC1)NC(=O)N(CC(=O)NC(=O)NC1CCCC1)C2=O (stereo unspecified),1.2,-9.7,7.9,0.7,0.9,34.9

# High-throughput results: PubChem BioAssay, several laboratories
